This is part of a sample that, as a whole, favours compounds with a hit. Of some 79,000 tested, about 15% had one in any assay. Active and inactive are the calls of the source. Cut-off read from the data, not from the text of the source: active = growth inhibition above about 70%; inactive = the rest.

This experiment can be described thus: NCI Yeast Anticancer Drug Screen. Data for the sgs1 mgt1 strain (AID 161).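 Note: 0% = growth of cultures given vehicle only.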 The following applies: S. cerevisiae sgs1 mgt1 strain, at 50.0 µM, stronger effect = higher value. Here is the method: Growth inhibition of yeast strains with defined genetic alterations is measured as a screen for potential anti-cancer activity. Selected strains with alterations in DNA damage repair or cell cycle control were exposed to compounds and growth inhibition was measured relative to vehicle treated controls. The strain used in this assay is sgs1 mgt1
For the molecule `NC(=O)c1cc([N+](=O)[O-])c([N+](=O)[O-])cc1N(CCCl)CCCl`, the growth inhibition was 27.2% (inactive). With `Clc1ccc(C(Cl)(Cl)Cl)c(Cl)c1`, the growth inhibition was -9.3% (inactive). Consider `C[C@]12CCc3nonc3C1CC[C@@H]1C2CC[C@@]2(C)C1CC[C@@H]2O` (stereo not given in full), for which the growth inhibition is -0.4% (inactive). Take `O=C(O)C(Cc1cnc[nH]1)N1C(=O)c2ccccc2C1=O` (stereo not given): the growth inhibition is -1% (inactive). With `O=C1NC(=O)C(=C/C=C/c2ccccc2)C(=O)N1`, the growth inhibition is 18.6% (inactive). For `O=C(COc1ccc(Cl)cc1)Nc1ccc(Cl)cc1C(=O)c1ccccc1`, the growth inhibition was 17.3% (inactive). Regarding `Cc1ccc(S(=O)(=O)OC2CC3c4ccccc4C2c2cccc[n+]23)cc1` (stereo not given), the growth inhibition was 36.4% (inactive).

As to `CC(Cc1cccc2c1Nc1ccccc1S2)N(C)CCO` (stereo not given), the growth inhibition was -28.6% (inactive). With `CC1(C)N=C(N)N=C(N)N1c1ccc(CCC(=O)Nc2cccc(S(=O)(=O)F)c2)c(Cl)c1`, the growth inhibition was 68% (inactive). Turning to `[Se]=P(NC1CCCCC1)(NC1CCCCC1)NC1CCCCC1`, the growth inhibition is 2% (inactive). Regarding `O=[N+]([O-])c1ccc(/C=C/c2cc(Cl)ccc2S(=O)(=O)F)c(Cl)c1`, the growth inhibition is 6.8% (inactive). The result for `CNC(=O)O/N=C(\CN=[N+]=[N-])C(C)(C)C` reads -1.4% (inactive); that for `CO[C@H](C)[C@](O)(C(=O)OCC1=CCN2CC[C@@H](O)[C@H]12)C(C)C`, -8.8% (inactive). `CC(C)(Br)[N+](=O)[O-]`: the growth inhibition was 4.45% (inactive).

As for `CCOC(=O)C1C2(C(C)=O)C=Nc3c(C#N)cnn3C12C(=O)OCC` (stereo not given), the growth inhibition was 4.85% (inactive). As to `COc1ccc(O)c2c(=O)c3c(OC)cc4c(c3oc12)[C@@H]1C=CO[C@@H]1O4`, the growth inhibition was 17.5% (inactive). The result for `CCOP(=O)(OCC)C(=O)N(CC)CC` reads 10.6% (inactive); that for `CC(C)CCC1C(=O)N(C)C(=O)N(C)C1=O`, 3.15% (inactive); that for `CC(=N\O)/C(C)=N/O.CC(=N\O)/C(C)=N/O.CC(=N\O)/C(C)=N/O.CC(=N\O)/C(C)=N/O.[Cu].[Cu]`, -22.1% (inactive). As for `CCOP(=O)(OCC)C(C#N)Cc1ccccc1OC` (stereo not given), the growth inhibition is 0.2% (inactive).

Consider `O=C1OCC2(CO)SC(c3ccccc3)NC12` (stereo not given), for which the growth inhibition is -17.1% (inactive). Turning to `[CH3][Sn]([Cl])([Cl])[c]1ccccc1`, the growth inhibition is 8.7% (inactive). Regarding `CC(C)(C(=O)c1ccccc1)N1CC1`, the growth inhibition was -4.75% (inactive).

For the molecule `O=C(Nc1cc(Cl)c(Cl)cc1Cl)C(=O)C1C(=O)NC(=S)NC1=O`, the growth inhibition is -9% (inactive). The result for `CC1N2C3(c4ccccc4)OC(c4ccccc4)(c4ccccc43)C12c1ccccc1` (stereo not given) reads 4.95% (inactive); that for `O=C(CF)Nc1ccc([N+](=O)[O-])cc1`, -6.25% (inactive); that for `C[N+]1([O-])C2CCC1CC(O)C2` (stereo not given), 1.45% (inactive). As for `Nc1nc(-c2cccc(S(=O)(=O)F)c2)cs1`, the growth inhibition was 55.5% (inactive). Next, `CCCCCCCCSP(SCCCCCCCC)SCCCCCCCC`: -25.3% (inactive); `Cc1cc(S(=O)(=O)F)ccc1NC(=O)/C=C/c1ccc([N+](=O)[O-])cc1`: 0.75% (inactive).

For the molecule `CC1(c2cccc(N(CCCl)CCCl)c2)NC(=O)NC1=O` (stereo not given), the growth inhibition is 13.2% (inactive). The result for `CC1(C)N=C(N)N=C(N)N1c1ccc(CCc2ccc(S(=O)(=O)F)cc2Cl)c(Cl)c1` reads 99.7% (active). With `[C-]#[O+].[C-]#[O+].[C-]#[O+].[C-]#[O+].[Cr].c1ccc([PH+](CC[PH+](c2ccccc2)c2ccccc2)c2ccccc2)cc1`, the growth inhibition was -0.9% (inactive). For `CN1CCCC1c1ccc[n+](C)c1` (stereo not given), the growth inhibition is 5.6% (inactive). For `CC(C)(C)P(O)(=S)c1ccccc1` (stereo not given) (tested in a mixture with another compound), the growth inhibition is 1.9% (inactive). In the case of `CN(C)C(=O)Oc1ccc([N+](=O)[O-])cc1OC(=O)N(C)C`, the growth inhibition was 0.8% (inactive). Consider `COc1ccc(C(C)(C)CC(C)(C)C)cc1`, for which the growth inhibition is 32.8% (inactive). The result for `CN(C)c1ccc(NP(=O)(Nc2ccc(N(C)C)cc2)N(CCCl)CCCl)cc1` reads 11% (inactive); that for `CNCC(C)c1ccccc1OC` (stereo not given), 2% (inactive); that for `CCC(C)OP(=S)(S)OC(C)CC.[Zn+2]` (stereo not given), -6% (inactive).
